# Measurements as given in PubChem BioAssay (NCI).
# This is part of a sample that, as a whole, favours compounds with a hit. Of some 83,000 tested, about 20% had one in any assay.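 96-well plates, one dose, 48 hours. Percent growth reported; active if below 10.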 Activity calls are given as the source filed them.
# System: MDA-MB-468 breast
# Assay: NCI-60 one-dose screen, 48 h (100 = growth as untreated, 0 = no growth, -100 = all killed)
# Settings: 10 µM unless noted
row,Compound,growth
1,O=C(CSc1nnc(-c2ccc3nc(-c4ccc(Cl)cc4)[nH]c3c2)o1)Nc1ccc(C(=O)/C=C/c2ccc(Cl)cc2)cc1,100% (inactive)
2,CCCCc1nc2c(N)nc3ccccc3c2n1Cc1ccc(OC)cc1,41.2% (inactive)
3,COc1cccc(-c2cc(-c3cc4ccccc4oc3=O)nc(N)n2)c1,92.7% (inactive)
4,O=C(Cc1ccc(/C=C/C(=O)c2ncc[nH]2)cc1)Nc1cc(C(F)(F)F)cc(C(F)(F)F)c1,65.3% (inactive)
5,COc1c([C@@H](CC(C)C)OC(C)=O)ccc2c1C(=O)OCc1cc(C)cc(O)c1O2,8.08% (active)
6,c1ccc(-c2nc3sc(C(c4ccccc4)c4ccccc4)nn3c2-c2ccccc2)cc1,96.1% (inactive)
7,Nc1ccn(Cc2nnc(CCC(=O)c3nc4ccccc4[nH]3)o2)c(=O)n1,79% (inactive)
8,Nc1nc(Nc2ccccc2SSc2ccccc2Nc2nc(N)nc(-c3cccc(Cl)c3)n2)nc(-c2cccc(Cl)c2)n1,95.3% (inactive)
9,CCc1c(C(=O)N[C@@H]2c3cc(Cl)ccc3CC[C@@H]2O)[nH]c(C)c1C(C)=O,94.1% (inactive)
10,C=CC(=O)Nc1cccc(Nc2nc(Nc3ccc(OCCOC(F)F)cc3)ncc2F)c1,-27.9% (active)
11,N#Cc1nc(-c2ccc(Cl)cc2)oc1N1CCC(S(=O)(=O)N2CCOCC2)CC1,97.5% (inactive)
12,COc1cccc(OC)c1C(=O)N[C@@H]1C(=O)N2[C@@H]1SC(C)(C)[C@@H]2C(=O)O,114% (inactive)
13,CNC(=O)c1cc(-c2ccc(NC(=O)Nc3ccc(N4CCOCC4)c(C(F)(F)F)c3)cc2)nc2cccnc12,29% (inactive)
14,Cn1cc(-c2ccc3c(c2)ncn3-c2ccc(CC(=O)Nc3cc(C(C)(C)C)on3)cc2)cn1,35.5% (inactive)
15,COc1ccc(-c2cc(-c3cc(OC)ccc3OC)nc(SCC(C)=O)c2C#N)cc1,56.2% (inactive)
16,Cc1ccc(/C=C2\CN(C(=O)CCN3CCC(=NO)CC3)C/C(=C\c3ccc(C)cc3)C2=O)cc1,-54.2% (active)
17,C=C(C)[C@@H]1CC[C@]2(C=NCCCNCCCCNCCCN)CC[C@]3(C)[C@H](CC[C@@H]4[C@@]5(C)CCCNC(C)(C)[C@@H]5CC[C@]43C)[C@@H]12,98.5% (inactive)
18,COc1ccc(-c2cc(-c3ccc(Cl)cc3)c(C#N)c(=O)n2CCCCC(=O)Nc2ccccc2N)cc1,47.9% (inactive)

row,Compound,growth
1,Cc1ccc(-c2nc(N3CCNCC3)c3oc(-c4ccc(C)cc4)nc3n2)cc1,-33.5% (active)
2,CCOCc1cc(C(C)(C)C)ccc1O,94.3% (inactive)
3,CC(Cc1cccc(C(F)(F)F)c1)NCCOC(=O)c1ccccc1 (stereo not given),107% (inactive)
4,O=C1CNC(c2ccccc2)C(c2ccccc2)N1 (stereo not given),93.1% (inactive)
5,C#C[C@]1(O)CC[C@H]2[C@@H]3CC=C4c5sc(-c6cccc(O)c6)nc5CC[C@]4(C)[C@H]3CC[C@@]21C,1.79% (active)
6,COc1ccc(-c2cc(-c3ccc(Nc4ccnc5cc(Cl)ccc45)cc3)nc(N3CCOCC3)n2)cc1,42.1% (inactive)
7,CC[C@]12C=CCN3CC[C@@]4(c5cc(NC(=O)COc6cc(O)c7c(=O)cc(-c8ccccc8)oc7c6)c(OC)cc5N(C)[C@H]4[C@@](O)(C(=O)OC)[C@@H]1OC(C)=O)[C@@H]32,-74.6% (active)
8,O=C(CSc1nc2ccc([N+](=O)[O-])cc2[nH]1)Nc1ccc(F)c(Cl)c1,-14.9% (active)
9,COc1cc(-c2cccc([N+](=O)[O-])c2)c(-c2nc(-c3ccccc3)c(-c3ccccc3)n2C2CC2)cc1OC,49.4% (inactive)
10,Cc1csc(Nc2nc(-c3cccc(Br)c3)nc(C(Cl)(Cl)Cl)n2)n1,-29.8% (active)
11,Cc1nc(Nc2n[nH]c3c2CN(C(=O)N[C@H](CN(C)C)c2ccccc2)C3(C)C)c2sccc2n1,-44.3% (active)
12,O=C(NNc1ccccc1)C1CCCN1 (stereo not given),81% (inactive)
13,COc1ccc(NC(=S)N/N=C/c2ccccc2SSCCC(=O)OC[C@H]2O[C@H](O)[C@H](O)[C@@H](O)[C@@H]2O)cc1,-8.32% (active)
14,CN1CSC(=S)N(Cc2ccccc2)C1,7.55% (active)
15,COc1ccc([C@H]2[C@H](O)C(=O)N2c2cc(OC)c(OC)c(OC)c2)cc1O,5.56% (active)
16,CC1=Cc2ccccc2OC12C=Cc1ccccc1O2 (stereo not given),97% (inactive)
17,C=C(C)[C@@H]1CC[C@]2(C(=O)NCCCO)CC[C@]3(C)[C@H](CC[C@@H]4[C@@]5(C)CCCNC(C)(C)[C@@H]5CC[C@]43C)[C@@H]12,72.3% (inactive)
